According to PubChem BioAssay (NCI):
This is part of a sample that, as a whole, favours compounds with a hit. Of some 83,000 tested, about 20% had one in any assay.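 In brief: 96-well plates, 48 h treatment, single concentration, percent growth endpoint.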 A number with no mark means an inactive call. Active and inactive are the calls of the source. How the source made its calls: active means growth percent below 10; inactive means the rest.

Assays:
Test in all cases: NCI-60 one-dose screen, 48 h (100 = growth as untreated, 0 = no growth, -100 = all killed)
NCI-H23 lung = settings: 10 µM unless noted
NCI-H226 lung = settings: 10 µM unless noted
NCI-H322M lung = settings: 10 µM unless noted
HOP-62 NSCLC = settings: 10 µM unless noted
NCI-H460 lung = settings: 10 µM unless noted
HOP-92 NSCLC = settings: 10 µM
NCI-H522 lung = settings: 10 µM unless noted
A549/ATCC NSCLC = settings: 10 µM unless noted
786-0 renal = settings: 10 µM unless noted
COLO 205 colon = settings: 10 µM unless noted
DU-145 prostate = settings: 10 µM unless noted
K-562 leukemia = settings: 10 µM unless noted
MALME-3M melanoma = settings: 10 µM unless noted
MDA-MB-231 breast = settings: 10 µM unless noted
SF-268 CNS = settings: 10 µM unless noted
SF-295 CNS = settings: 10 µM unless noted
SF-539 CNS = settings: 10 µM unless noted
UACC-257 melanoma = settings: 10 µM unless noted

| SMILES | growth (NCI-H23 lung) | growth (NCI-H226 lung) | growth (NCI-H322M lung) | growth (HOP-62 NSCLC) | growth (NCI-H460 lung) | growth (HOP-92 NSCLC) | growth (NCI-H522 lung) | growth (A549/ATCC NSCLC) | growth (786-0 renal) | growth (COLO 205 colon) | growth (DU-145 prostate) | growth (K-562 leukemia) | growth (MALME-3M melanoma) | growth (MDA-MB-231 breast) | growth (SF-268 CNS) | growth (SF-295 CNS) | growth (SF-539 CNS) | growth (UACC-257 melanoma) |
| --- | --- | --- | --- | --- | --- | --- | --- | --- | --- | --- | --- | --- | --- | --- | --- | --- | --- | --- |
| CCn1c(SCC(=O)Nc2cccc(C(=O)/C=C/c3ccc(Br)cc3)c2)nc2ccccc2c1=O | 82.9% | 88.9% | 94.3% | 98.8% | 98.9% | 76.9% | 84% | 77.7% | 99.8% | 112% | 104% | 77.3% | 95.3% | 85.5% | 100% | 98.5% | 91.4% | 96.3% |
| Cc1nc(-c2ccccc2O)ccc1C(=O)N=Nc1c(O)[nH]c2ccc(Br)cc12 | 96.2% | 81.4% | 99.5% | 84.3% | 99.8% | 62.1% | 97% | 103% | 102% | 105% | 113% | 113% | 85.4% | 87.6% | 96.7% | 104% | 95.7% | 104% |
| COc1ccc(NC(=O)CSc2nnc(-c3ccc4nc(-c5ccccc5)[nH]c4c3)o2)cc1 | 96.3% | 96.2% | 98% | 101% | 99.8% | 99.4% | 94.2% | 101% | 96.3% | 108% | 104% | 84.2% | 99.2% | 97.1% | 101% | 102% | 96.2% | 106% |
| COc1cc(/C=N/NC(=O)c2cn(C3CC3)c3c(OC)c(N4CC5CCCNC5C4)c(F)cc3c2=O)ccc1O (stereo not drawn) | 55.4% | 87.3% | 55.4% | 96% | -66.6% (active) | 79.5% | 46.8% | -21.4% (active) | -62.2% (active) | 35.6% | 46.5% | -25.5% (active) | 89.2% | -27.4% (active) | 82.1% | 100% | -9.11% (active) | 104% |
| CC/C(=C/c1c(O)cccc1OC)c1ccc2c(OC)cccc2[o+]1 | 98.9% | 99% | 101% | 101% | 103% | 110% | 93.2% | 102% | 101% | 110% | 112% | 96.6% | 105% | 102% | 100% | 98.5% | 98.5% | 101% |
| O=C(NNc1nc2cc(F)cc(F)c2n2cccc12)c1cnccn1 | 24.6% | 29.3% | 30.2% | 14.5% | 1.69% (active) | 26.1% | 0.755% (active) | 15% | 14.3% | 6.31% (active) | 22.4% | 14.3% | 23.1% | 33.4% | 21.9% | 10.9% | 7.61% (active) | 3.96% (active) |
| CCCCCc1ccc(S(=O)(=O)Nc2cccc(-c3csc(NC(=O)CCCCCN4CCN(CCO)CC4)n3)c2)cc1 | 81.1% | 92.7% | 87.5% | 85.1% | 23.9% | 62.7% | 77.2% | 74.5% | 68.3% | 72.8% | 83% | -21.3% (active) | 29.8% | 75.7% | 83.2% | 91.5% | 67.3% | 86.7% |
| COc1cccc(O)c1/C=C(/C)c1ccc2c(OC)cccc2[o+]1 | 103% | 105% | 103% | 92.5% | 109% | 104% | 98.5% | 107% | 101% | 117% | 111% | 95.6% | 96.8% | 101% | 100% | 99.1% | 93.2% | 118% |
| Cc1ccc2c(c1)C13C(=C2Br)CCCN1C(=O)c1ccccc13 (stereo not drawn) | 92.8% | 92.3% | 97.5% | 96.9% | 105% | 78.8% | 80.8% | 98.1% | 84.3% | 108% | 102% | 46.3% | 85.3% | 93.7% | 90.6% | 94.2% | 98.4% | 93.3% |
| COc1ccc(NC2=C(Cl)C(=O)c3nc(C)ccc3C2=O)cc1OC | 59% | 97.1% | 99% | 110% | 100% | 112% | 78.8% | 107% | 99% | 108% | 93% | 7.18% (active) | 94.5% | 73% | 84.7% | 104% | 103% | 91% |
| O=C(NNc1nc2cc(F)c(F)cc2n2c(CN3CC4CNCC4C3)ccc12)c1ncccn1 (stereo not drawn) | 26% | 10.6% | 27.8% | 0.597% (active) | 2.27% (active) | 20.2% | 0.166% (active) | 15.2% | 9.75% (active) | 9.36% (active) | 24% | 9.16% (active) | 10.3% | 38.7% | 19.7% | -14.5% (active) | 6.72% (active) | 8.25% (active) |
| COc1cc2c(cc1OC)C(Sc1ccc(F)cc1)c1c(nc(N)c(C#N)c1N)O2 (stereo not drawn) | -83.1% (active) | -29.4% (active) | -74.8% (active) | 10.5% | -60.7% (active) | -29.4% (active) | -37.7% (active) | -30% (active) | -72.3% (active) | -45.3% (active) | -93.3% (active) | 8.27% (active) | -75.1% (active) | -79% (active) | -38.3% (active) | -74.8% (active) | -90.6% (active) | -25% (active) |
| COc1ccccc1NCc1cccn1Cc1ccc(F)cc1 | 96.6% | 90.4% | 92.5% | 92% | 103% | 81.5% | 79.5% | 101% | 92.8% | 110% | 90% | 111% | 101% | 89.4% | 92.5% | 104% | 98.6% | 102% |
| C#Cc1ccc(C(=O)NCc2ccc(/C=C/C(=O)c3nccn3C)cc2)cc1 | 10% | 31.9% | 12.5% | 27.5% | -45.4% (active) | -0.611% (active) | 25.9% | 13.4% | 19.3% | 22.8% | 21% | 18.8% | 69.5% | 16.1% | 13.5% | 20.7% | -17% (active) | 67.7% |
| COc1cc(/C=C2\C(=O)Nc3ccccc32)ccc1OCc1ccc(F)cc1 | 99% | 100% | 103% | 100% | 86.4% | 99.8% | 91.9% | 108% | 107% | 111% | 106% | 104% | 99.8% | 100% | 105% | 102% | 102% | 118% |
| CC1=NC2=NC(=O)/C(=C3/N=C(C)C=C(c4ccccc4)N3N)NN2C(c2ccccc2)=C1 | 106% | 88.3% | 103% | 94.3% | 111% | 100% | 97.9% | 109% | 108% | 114% | 105% | 101% | 44.3% | 72.2% | 103% | 106% | 100% | 109% |
